About 83,000 compounds went through this panel and 20% of them were active in at least one assay; those are over-represented in the sample as a whole.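 Growth was measured after 48 h exposure to one concentration of compound in 96-well plates. Values under 10 count as active.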 A number with no mark means an inactive call. The source made the active and inactive calls.

In this assay the test system is SK-MEL-28 melanoma. Nature of the assay: NCI-60 one-dose screen, 48 h (100 = growth as untreated, 0 = no growth, -100 = all killed). The note with it: 10 µM. The procedure:
Growth inhibition of the SK-MEL-28 human tumor cell line is measured as a screen for anti-cancer activity. Cells are grown in 96 well plates and exposed to the test compound for 48 hours. Compounds are tested at a single concentration, which is 10^-5 M for most compounds. The reported endpoint is percent growth (GI% or GIPRCNT), where numbers from 0 - 100% represent growth inhibition, and numbers from -100% - 0 represent cell death. For example, a value of 40 represents 60% growth inhibition. A value of 0 means no net growth occurred over the course of the experiment. A value of -40 indicates 40% of cells at the beginning of the experiment died by the end of the experiment. A value of -100 means all cells are dead at the end of the experiment.
NCI-60 Human Tumor Cell Lines Screen was performed using the standard one-dose NCI protocol, which is described in more detail at https://dtp.cancer.gov/discovery_development/nci-60/default.htm.
Compounds with GIPRCNT values below 10 were considered active. Activity score was based on GIPRCNT using the following formula: […]
Score is 0 for GIPRCNT values of 100 or above, 50 for GIPRCNT values of 0, and 100 for GIPRCNT values of -100.
As to `O=C(O)CCCc1ccccc1`, the growth was 111%. Next, `CCOC(=O)C(CCC(C)C)C(=O)OCC`: 107%; `Cc1ccc(Cl)cc1N1C(=O)CC(Sc2ccccc2N)C1=O` (stereo not given): 92.5%.

In the case of `CC1SC(N)=NC1=O` (stereo not given), the growth was 112%. Next, `[O-][N+](=Nc1cccc(Cl)c1)c1cccc(Cl)c1`: 113%; `CCOC(=O)C(=O)C=P(c1ccccc1)(c1ccccc1)c1ccccc1`: 110%; `COC(=O)c1cccc(Br)c1`: 118%. With `O=C(O)[C@@H]1[C@H]2C[C@H]3c4[nH]c5ccccc5c4CCN3C[C@@H]2CC[C@@H]1O`, the growth is 120%.

`COC(=O)c1cccnc1`: the growth is 103%. Next, `COc1cc(C(=O)N/N=C/c2cccc([N+](=O)[O-])c2)cc(OC)c1OC`: 62.1%; `C[C@@H](c1ccccc1)[C@@H](C(=O)O)c1ccccc1`: 108%; `CN(C)c1nc2c([nH]1)c(=O)n(C)c(=O)n2C`: 110%. Next, `CCOC(=O)/C(C#N)=C/c1cccc(C)c1`: 109%; `CC(C)=C(NC(=O)c1ccccc1)C(=O)O`: 108%. Next, `COc1cccc(/C=N/NC(=S)NC2CC3CCC2C3)c1O` (stereo not given): 67.6%; `Nc1ncnc2[nH]ncc12`: 28.5%; `CC(C)=CC(=O)OC(=O)C=C(C)C`: 102%.

With `Cc1ccc(CCCC(=O)O)c(C)c1`, the growth was 98.1%. Turning to `O=[N+]([O-])c1ccc(S(=O)(=O)NN=C2CCCCC2)cc1`, the growth was 110%. With `Cc1cc(C(C)(C)C)cc(C)c1Br`, the growth is 109%. The same measure for `CN(C)c1ccc(S(=O)(=O)O)cc1`: 110%; for `Cc1cccc(CO)c1`: 109%.

Turning to `Cc1ccncc1C(N)=O`, the growth was 114%. `O=C(c1ccc(O)cc1)c1ccc(O)cc1`: the growth is 110%. On to `CN(C)C(=O)Oc1cccc([N+](C)(C)C)c1`, for which the growth was 108%.

Take `CCCCCCCO`: the growth was 98.3%.

Turning to `CSC(=N\N=C\c1ccc(N(C)C)cc1)/N=C/N(C)C`, the growth is 111%. The same measure for `CN(C)c1ccc(C(c2ccc(O)cc2)c2ccc(N(C)C)cc2)cc1`: 101%; for `CN(C)c1ccc2oc(=O)c3ccccc3c2c1`: 113%. Next, `CCCCOC(=O)c1ccc(C(C)C)cc1`: 111%; `COc1ccccc1NC(=O)C1=C(C)NC(C)=C(C(=O)Nc2ccccc2OC)C1c1cccc([N+](=O)[O-])c1`: 82.2%; `O=C(O)COCC(=O)O`: 98.3%.

On to `COC(=O)c1ccc(C(C)C)cc1`, for which the growth was 110%. Next, `Cc1ccc(/C(C#N)=C/c2ccc3c(c2)OCO3)cc1`: 81.4%. With `Clc1ccc(-c2n[nH]c3c2Cc2ccccc2-3)cc1Cl`, the growth was 114%. In the case of `CC1=CC(=O)c2ccccc2C1=O`, the growth was 116%. For the compound `Nc1ncnc2c1nc(N)n2C1OC(CO)C(O)C1O` (stereo not given), the growth was -48.1% (active). Next, `CC1=C(/C=C/C(C)=C/C=C/C(C)=C/CO)C(C)(C)CCC1`: 113%; `Oc1ccc(O)cc1`: 112%. Next, `Cc1ccc(C(O)C2CC2)cc1` (stereo not given): 106%.

Source of the values: PubChem BioAssay (NCI).
